Laboratory results taken from PubChem BioAssay AID1159580 (chemical genetic matrix, 2015).
Hit rate of the full screen: of about 5,500 compounds, about 2,000 (36%) were called active. About 18% were inconclusive and are not listed. No stated cut-off is given here; in the data, active means normalized growth mostly below about 0.91 (no sharp cut-off); inconclusive means no clear call, values can overlap the other calls; inactive means mostly above about 0.92. The list shows a part of the results.

Assay: chemical genetic growth profiling, strain panel (AID 1159580);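 further: tested at 20 µM; growth read once vehicle control cultures reached saturation at 30 °C; 1 = growth at the plate median or of vehicle wells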
Conditions: growth OD

Measured: normalized growth

O=C(O)[C@H](O)[C@@](O)(Cc1ccc(O)cc1)C(=O)O
inactive: S. cerevisiae deletion strains, locus YJR066W, strain TOR1, stronger effect = lower value 0.995 | S. cerevisiae deletion strains, locus YJR075W, strain HOC1, stronger effect = lower value 1.03 | S. cerevisiae deletion strains, locus YKL009W, strain mrt4, stronger effect = lower value 1.07 | S. cerevisiae deletion strains, locus YKL068W, stronger effect = lower value 1 | S. cerevisiae deletion strains, locus YKL085W, strain MDH1 (second series), stronger effect = lower value 1.02 | S. cerevisiae deletion strains, locus YKL085W, strain MDH1, stronger effect = lower value 1.02 | S. cerevisiae deletion strains, locus YKL160W, strain elf1, stronger effect = lower value 1.01 | S. cerevisiae deletion strains, locus YKL190W, strain CNB1, stronger effect = lower value 1.02 | S. cerevisiae deletion strains, locus YKR001C, strain vps1, stronger effect = lower value 1.02 | S. cerevisiae deletion strains, locus YKR026C, strain gcn3, stronger effect = lower value 1 | S. cerevisiae deletion strains, locus YKR091W, strain srl3, stronger effect = lower value 1 | S. cerevisiae deletion strains, locus YLL001W, strain dnm1, stronger effect = lower value 1.03 | S. cerevisiae deletion strains, locus YLL026W, stronger effect = lower value 1 | S. cerevisiae deletion strains, locus YLL041C, strain sdh2, stronger effect = lower value 1 | S. cerevisiae deletion strains, locus YLR027C, strain aat2, stronger effect = lower value 1.01 | S. cerevisiae deletion strains, locus YLR039C, strain RIC1, stronger effect = lower value 1.13 | S. cerevisiae deletion strains, locus YLR058C, strain SHM2, stronger effect = lower value 1.04 | S. cerevisiae deletion strains, locus YLR102C, strain apc9, stronger effect = lower value 0.994 | S. cerevisiae deletion strains, locus YLR113W, strain HOG1, stronger effect = lower value 1 | S. cerevisiae deletion strains, locus YLR221C, strain rsa3, stronger effect = lower value 1.03 | S. cerevisiae deletion strains, locus YLR258W, strain gsy2, stronger effect = lower value 1.01 | S. cerevisiae deletion strains, locus YLR262C, strain YPT6 (second series), stronger effect = lower value 1.03 | S. cerevisiae deletion strains, locus YLR268W, strain sec22, stronger effect = lower value 1.04 | S. cerevisiae deletion strains, locus YLR320W, strain mms22, stronger effect = lower value 1.03 | S. cerevisiae deletion strains, locus YLR330W, strain CHS5, stronger effect = lower value 1.02 | S. cerevisiae deletion strains, locus YLR342W, strain FKS1 (second series), stronger effect = lower value 1.09 | S. cerevisiae deletion strains, locus YLR342W, strain FKS1, stronger effect = lower value 1.01 | S. cerevisiae deletion strains, locus YLR357W, strain rsc2, stronger effect = lower value 1.01 | S. cerevisiae deletion strains, locus YLR370C, strain arc18, stronger effect = lower value 1.01 | S. cerevisiae deletion strains, locus YLR371W, strain rom2, stronger effect = lower value 1 | S. cerevisiae deletion strains, locus YLR384C, strain iki3, stronger effect = lower value 1.01 | S. cerevisiae deletion strains, locus YLR418C, strain cdc73, stronger effect = lower value 1.01 | S. cerevisiae deletion strains, locus YML016C, strain PPZ1, stronger effect = lower value 1.01 | S. cerevisiae deletion strains, locus YML032C, strain rad52, stronger effect = lower value 1.01 | S. cerevisiae deletion strains, locus YML120C, strain ndi1, stronger effect = lower value 1 | S. cerevisiae deletion strains, locus YML124C, strain tub3, stronger effect = lower value 1.01 | S. cerevisiae deletion strains, locus YMR058W, strain fet3, stronger effect = lower value 1.02 | S. cerevisiae deletion strains, locus YMR078C, strain ctf18, stronger effect = lower value 0.982 | S. cerevisiae deletion strains, locus YMR125W, strain sto1, stronger effect = lower value 1.01 | S. cerevisiae deletion strains, locus YMR129W, stronger effect = lower value 1.01 | S. cerevisiae deletion strains, locus YMR205C, strain PFK2, stronger effect = lower value 1.02 | S. cerevisiae deletion strains, locus YMR223W, strain ubp8, stronger effect = lower value 1.01 | S. cerevisiae deletion strains, locus YMR231W, strain pep5, stronger effect = lower value 0.998 | S. cerevisiae deletion strains, locus YMR263W, strain SAP30, stronger effect = lower value 1.02 | S. cerevisiae deletion strains, locus YMR307W, strain GAS1, stronger effect = lower value 1.04 | S. cerevisiae deletion strains, locus YNL067W, strain RPL9B, stronger effect = lower value 1.02 | S. cerevisiae deletion strains, locus YNL071W, strain lat1, stronger effect = lower value 1.01 | S. cerevisiae deletion strains, locus YNL153C, strain GIM3, stronger effect = lower value 1.02 | S. cerevisiae deletion strains, locus YNL183C, strain NPR1, stronger effect = lower value 1.01 | S. cerevisiae deletion strains, locus YNL209W, strain ssb2, stronger effect = lower value 1 | S. cerevisiae deletion strains, locus YNL233W, strain BNI4, stronger effect = lower value 1.04 | S. cerevisiae deletion strains, locus YNL248C, strain rpa49, stronger effect = lower value 1 | S. cerevisiae deletion strains, locus YNL250W, strain rad50, stronger effect = lower value 1.01 | S. cerevisiae deletion strains, locus YNL271C, strain bni1, stronger effect = lower value 1.01 | S. cerevisiae deletion strains, locus YNL298W, strain CLA4, stronger effect = lower value 0.987 | S. cerevisiae deletion strains, locus YNL307C, strain MCK1, stronger effect = lower value 0.987 | S. cerevisiae deletion strains, locus YNL322C, strain KRE1 (second series), stronger effect = lower value 1.01 | S. cerevisiae deletion strains, locus YNR049C, strain mso1, stronger effect = lower value 1 | S. cerevisiae deletion strains, locus YNR052C, strain pop2, stronger effect = lower value 0.995 | S. cerevisiae deletion strains, locus YOL006C, strain TOP1, stronger effect = lower value 1.25 | S. cerevisiae deletion strains, locus YOL012C, strain htz1 0.973 | S. cerevisiae deletion strains, locus YOL147C, strain pex11, stronger effect = lower value 1 | S. cerevisiae deletion strains, locus YOR001W, strain rrp6, stronger effect = lower value 0.986 | S. cerevisiae deletion strains, locus YOR061W, strain CKA2, stronger effect = lower value 1.04 | S. cerevisiae deletion strains, locus YOR069W, strain VPS5, stronger effect = lower value 1.01 | S. cerevisiae deletion strains, locus YOR070C, strain gyp1, stronger effect = lower value 1.02 | S. cerevisiae deletion strains, locus YOR080W, strain dia2, stronger effect = lower value 1.01 | S. cerevisiae deletion strains, locus YOR083W, strain WHI5, stronger effect = lower value 1.03 | S. cerevisiae deletion strains, locus YOR106W, strain vam3, stronger effect = lower value 1.01 | S. cerevisiae deletion strains, locus YOR136W, strain idh2, stronger effect = lower value 1.01 | S. cerevisiae deletion strains, locus YOR144C, strain elg1, stronger effect = lower value 1 | S. cerevisiae deletion strains, locus YOR184W, strain ser1, stronger effect = lower value 1.04 | S. cerevisiae deletion strains, locus YOR231W, strain MKK1, stronger effect = lower value 1.02 | S. cerevisiae deletion strains, locus YOR265W, strain rbl2, stronger effect = lower value 1 | S. cerevisiae deletion strains, locus YOR270C, strain vph1, stronger effect = lower value 1.05 | S. cerevisiae deletion strains, locus YOR290C, strain snf2, stronger effect = lower value 1.01 | S. cerevisiae deletion strains, locus YOR316C, strain cot1, stronger effect = lower value 1 | S. cerevisiae deletion strains, locus YPL051W, strain arl3, stronger effect = lower value 1.05 | S. cerevisiae deletion strains, locus YPL078C, strain atp4, stronger effect = lower value 1.01 | S. cerevisiae deletion strains, locus YPL106C, strain sse1, stronger effect = lower value 1.01 | S. cerevisiae deletion strains, locus YPL240C, strain hsp82, stronger effect = lower value 1.01 | S. cerevisiae deletion strains, locus YPL241C, strain CIN2, stronger effect = lower value 1.01 | S. cerevisiae deletion strains, locus YPL256C, strain CLN2, stronger effect = lower value 0.993 | S. cerevisiae deletion strains, locus YPR119W, strain clb2, stronger effect = lower value 1 | S. cerevisiae deletion strains, locus YPR141C, strain kar3, stronger effect = lower value 1 | S. cerevisiae deletion strains, locus YPR163C, strain tif3, stronger effect = lower value 0.992 | S. cerevisiae deletion strains, locus YPR167C, strain met16, stronger effect = lower value 1.01 | S. cerevisiae deletion strains, strain wtn01, stronger effect = lower value 1.02 | S. cerevisiae strains, strain wild type, stronger effect = lower value 1.03
